Assay outcomes deposited in PubChem BioAssay by National Center for Advancing Translational Sciences (NCATS).
Epigenetic mod – epigenetic GFP locus derepression in mouse cells; mouse C127i GFP locus derepression, cytometry, 30 h; Potency, µM (titrated, usually from 46.1 µM), without a hit: top-dose GFP derepression (activation); hit rate 0.09% among 68,000; AID 597; note: % of control where 0% means no effect
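Derepression screen: silenced CMV-GFP reporter in murine C127i cells, 30 h compound incubation at 37 C, washed cells imaged by laser-scanning cytometer to enumerate GFP-expressing objects of 20 to 120 um.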
Casp1 inh – blocks human caspase-1 allosterically or competitively; P29466; Caspase-1 enzyme, Ac-WEHD-AFC fluorogenic rate; Potency, µM (doses to about 57.5 µM), without a hit: at the highest dose activity change, negative = inhibition, actives largely listed as inhibitors; hit rate 0.03% among 75,000; AID 900;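 note: potency is the fitted concentration of half-maximal effect; plate controls were vehicle for no effect and no substrate for full effect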
UbGFP stabilizer – inhibits proteasome, raising ubiquitin-GFP reporter fluorescence; Ubiquitin-GFP reporter cells, proteasome inhibition, GFP fluorescence; response scale: untreated = 0%, 10 µM MG-132 = 100%; Potency, µM (series often up to 45.9 µM), for inactives: at the top dose activation (GFP accumulation), usual class: activators; 67,000 tested, under 10 active; AID 526; active = well fitted activation curve with a large enough effect, not every such curve was filed as active; inconclusive = small, poorly fitted or top-dose-only effect, or another doubt; inactive = no such curve, though single readings can be large or run the other way; note: potency is the fitted concentration of half-maximal effect
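Proteasome block read as GFP accumulation: ubiquitin(G76V)-GFP U2OS cells exposed to compound (2.9 nM–46 uM) for 4 hr at 37 C. Normalization used untreated cells as 0% and 10 uM MG-132 as 100%; concentration-response curves fitted.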
USP2a inh – blocks human ubiquitin-specific protease USP2a; Potency, µM (series often up to 38.3 µM), inactives show at the top dose activity change, negative = inhibition, actives largely listed as inhibitors; O75604; hit rate 0.1% among 60,000; USP2a enzymatic assay, qHTS inhibition; AID 927; note: potency is the fitted concentration of half-maximal effect; nearly all actives have a fitted effect of over 60% in size
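20 nM USP2 core + cpd, 30 min RT; add 20 nM Ub-PLA2/20 uM NBD C6-HPC; read Ex460/Em535 at 0 h and 2.5 h. Normalized to NEM; qHTS curve fit/classification.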
HBB splice mod – hemoglobin beta splicing modulation. HBB splicing reporter cell assay, activation; EGFP reporter with mutant IVS2-654 intron; response scale: normalised to 500 nM splice-correcting PNA. Potency, µM (series often up to 46.1 µM), inactives show at the top dose activation, usual class: activators. hit rate 0.06% among 65,000; note: potency is the fitted concentration of half-maximal effect; 0% is about no effect
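HeLa cells stably expressing EGFP interrupted by mutant beta-globin intron 2 (IVS2-654), 500/well in 2% FCS. Treated with compound for 2 days at 37C. Splicing correction scored as total well GFP intensity (488 nm excitation, 500-520 nm emission); 500 nM antisense PNA served as control.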
Casp7 inh – caspase-7 (human) inhibition, allosteric or competitive. hit rate 0.02% among 75,000. recombinant caspase-7, Ac-DEVD-AFC fluorescence rate. Potency, µM (doses to about 57.5 µM), for inactives: top-dose activity change, negative = inhibition, most hits filed as inhibitors. P55210; active = well fitted inhibition curve with a large enough effect in the main read-out, with a control signal flat, not every such curve was filed as active; inconclusive = small, poorly fitted or top-dose-only effect, or a change in a side signal; note: potency is the fitted concentration of half-maximal effect; % of control where 0% means no effect
* hit, by the source's call; ? = inconclusive; . = no result shown; [ ] = remark or other dose. Only some compounds are listed: those with a hit (about 0.24% of all), similar ones and a draw of the others. Unless noted, calls come from the whole dose curve; as a rule, active = well fitted curve in the direction sought with a large enough effect; inconclusive = small, poorly fitted or top-dose-only effect, or another doubt; inactive = no such curve, though single readings can be large; an effect the other way counts as inactive or inconclusive.

SMILES	Epigenetic mod	Casp1 inh	UbGFP stabilizer	USP2a inh	HBB splice mod	Casp7 inh
O=C(c1ccc(Cl)c(Cl)c1)N(Cc1ccco1)c1ccc(O)cc1	3%	0%	-2%	1%	3%	13µM*
CCN(CC)c1ccc2cc(-c3nnc(-c4ccncc4)o3)c(=O)oc2c1	2µM*	.	.	.	.	.
C=CCN1CCc2c(cc(O)c(O)c2Br)[C@H](c2ccccc2)C1	-1%	-1%	-9%	12%	1%	1%
Cc1cccc(N2C(=O)c3cccc4c(N(C)CCO)ccc(c34)C2=O)c1	0%	.	-4%[9.17 µM]	41%[7.66 µM]	20µM*	?
Cc1c(C)c2c(c(C)c1O)CC[C@@](C)(CCC[C@@H](C)CCC[C@@H](C)CCCC(C)C)O2	1%[20.6 µM]	-8%[25.7 µM]	-1%[20.5 µM]	7.9µM*	3%[20.6 µM]	0%[25.7 µM]
C=CCn1c(NC(=O)c2ccccc2)c(C#N)c2nc3ccccc3nc21	9%	.	-3%	12%	25µM*	?
O=c1oc2ccccc2n1CCn1c2ccccc2c2nc3ccccc3nc21	2%	-14%	-11%	10µM*	0%	-9%
N.N.N.N.N.N.N.N.N.N.N.N.N.N.O.O.[Ru].[Ru].[Ru]	-2%	0%	-1%	?	-1%	1%
O=C(O)CCCCCC[C@@H]1C(=O)NC(=O)N1CC[C@@H](O)C1CCCCC1	-2%	.	-4%	.	0%	.
O=C1c2c(O)cc(O)cc2O[C@@H](c2ccc(O)c(O)c2)[C@H]1O	0%	3%	4%	-4%	1%	1%
OC[C@@H]1O[C@@H](n2cnc3c(NCCc4ccccc4)ncnc32)[C@@H](O)[C@H]1O	-1%	.	2%	.	-2%	.
C/C(=C\COc1cc(=O)[nH]c2ccccc12)CC[C@@H](O)C(C)(C)O	2%[9.22 µM]	.	-7%	.	.	.
O=C(/C=C\c1ccc(O)cc1)c1ccc(O)cc1O	0%	2%	-12%	-8%	1%	-3%
CCCn1c2ccccc2c2nc3ccccc3nc21	0%	.	-6%	?	-2%	?
Oc1c(CN2CCCCC2)cc(Br)c2cccnc12	3.2µM*	-1%	22%	17%	-1%	0%
C=C[C@@]1(C)C=C2CC[C@@H]3[C@](C)(CCC[C@@]3(C)C(=O)O)[C@H]2CC1	-5%[9.22 µM]	.	-5%	.	.	.
Cc1ccc2c(c1)N(CC(=O)NCC1COc3ccccc3O1)C(=O)CO2 (configuration not stated)	.	-2%	7%	.	-1%	0%
CN1CCN(c2ncc3nc(-c4ccc(F)cc4)c(=O)n(C4CC4)c3n2)CC1	5%[9.22 µM]	.	3%	10µM*	0%	?
Cc1c(=O)n(OCc2ccccc2F)c2ccccc2[n+]1[O-]	13µM*	-2%	2%	4%	20µM*	-2%
CCCCCCCCCCCC(CC1OC(=O)C1CCCCCC)OC(=O)C(CC(C)C)NC=O (configuration not stated)	.	1%	.	10µM*	.	1%
COc1cccc(Nc2ncc3nc(-c4cccs4)c(=O)n(-c4ccccc4)c3n2)c1	4µM*	.	?	77%	10µM*	?
COc1cccc(Nc2ncc3ncc(=O)n(Cc4cccs4)c3n2)c1	7%[9.22 µM]	.	2%	176%	0%	?
Cc1c(Cl)cccc1NC(=O)c1cc(-c2ccc(O)cc2)on1	-3%	-4%	-5%	.	-1%	-4%
CN1CCN(c2ncc3nc(-c4ccc(Cl)cc4)c(=O)n(C4CC4)c3n2)CC1	0%[9.22 µM]	.	1%	98%	-1%	?
O=C1Cc2ccccc2C(=O)N1CCc1ccccc1	0%	5µM*	2%	.	0%	6.3µM*
SMILES	Epigenetic mod	Casp1 inh	UbGFP stabilizer	USP2a inh	HBB splice mod	Casp7 inh
CN1CCN(Cc2cc(COCc3ccccc3)c3cccnc3c2O)CC1	6.3µM*	-1%	-8%	23%	1%	-1%
O=C(Oc1cccc2c(O)cccc12)c1ccccc1	1%	-2%	-2%	13µM*	.	-2%
COC(=O)c1ccccc1	.	-2%	.	.	0%	2%
C#C[C@@]1(O)CC[C@H]2[C@H]3CCC4=Cc5oncc5C[C@]4(C)[C@@H]3CC[C@@]21C	-1%	.	-4%	.	-1%	.
COc1ccc(NC(=O)CN2CCN(c3ccc(Cl)cc3)CC2)c(OC)c1	1%	-2%	-4%	13µM*	-1%	2%
S=C(S)N1CCCC1	0.63µM*	0%	0%	-1%	2%	0%
COc1cccc(Nc2ncc3nc(-c4ccc(Cl)cc4)c(=O)n(CCC#N)c3n2)c1	1%[9.22 µM]	.	?	177%	10µM*	?
Oc1c(CN2CCc3ccccc3C2)cc(Cl)c2cccnc12	.	-6%	1%	.	-2%	-3%
CCN1C(=O)c2cccc3c(NC(=O)c4ccc5c(c4)OCCO5)ccc1c23	13µM*	-15%	15%	10%	0%	-3%
COc1cc(NCC[C@@H]2CCCCN2)c2ncccc2c1	-3%[9.22 µM]	-4%[11.5 µM]	-1%[9.17 µM]	.	0%[9.22 µM]	1%[11.5 µM]
CCN1C(=O)c2cccc3c(NC(=O)C4CCCCC4)ccc1c23	-5%	-11%	.	39%	0%[0.369 µM]	-11%
CC(C)C1=CC2=CC[C@H]3[C@@](C)(CCC[C@]3(C)C(=O)O)[C@@H]2CC1	2%[9.22 µM]	.	-3%	.	.	.
Oc1c([C@H](Nc2ccccn2)c2ccccc2)ccc2cccnc12	6%[9.22 µM]	-2%[11.5 µM]	-4%[9.17 µM]	.	2%[9.22 µM]	1%[11.5 µM]
C[C@]12C=CC(=O)C=C1CC[C@@H]1[C@H]3C[C@@H](O)[C@](O)(C(=O)CO)[C@]3(C)C[C@H](O)[C@]12F	-2%	.	-3%	.	1%	.
CCNc1ncc2nc(-c3cccs3)c(=O)n(-c3ccccc3)c2n1	8%[9.22 µM]	.	?	137%	13µM*	?
CC(C)c1ccc2c(c1)CC[C@@H]1[C@@](C)(CN)CCC[C@@]21C	12%[9.22 µM]	.	-1%	.	.	.
O=C(N1CCCCC1)N1CCCN(C(=O)N2CCCCC2)CC1	-3%	-1%	2%	-3%	-1%	-3%
Cc1ccc(NC(=O)Cn2cccc2)cc1C	0%	-2%	-2%	19%	0%	0%
Cc1ccc(C(=O)[C@@H]2[C@@H]3[C@@H](C(=O)[C@@H]4OC[C@H]3O4)[C@@H]3C=Cc4ccccc4N23)cc1	-2%[9.22 µM]	.	0%	.	.	.
Nc1ncnc2nc[nH]c12.Nc1ncnc2nc[nH]c12.[Cl][Pt]([Cl])([Cl])[Cl]	6%[9.22 µM]	.	1%[9.17 µM]	.	1%[9.22 µM]	.
